Consider 8 compounds from PubChem BioAssay (Tox21).

Molecules are shown by their SMILES. Inconclusive results are not listed. The source made the active and inactive calls. Unless noted, calls come from the whole dose curve; as a rule, active = well fitted curve in the direction sought with a large enough effect in the repeat runs; inconclusive = weak or mixed curves; inactive = no such curve, though single readings can be large; an effect the other way counts as inactive or inconclusive.

Experiment [1] has as its target Aryl hydrocarbon receptor (Homo sapiens) (UniProt P35869). Put plainly: qHTS assay to identify small molecule that activate the aryl hydrocarbon receptor (AhR) signaling pathway (AID 743085).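 For activation: HG2L7.5c1 human HepG2 liver cells with stably integrated DRE-driven firefly reporter; series mostly up to about 70 µM.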 Note: nearly all actives have a fitted effect of over 15% in size. Note: potency is the fitted concentration of half-maximal effect. The procedure, abridged: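 HepG2 cells (HG2L7.5c1) stably carrying a firefly luciferase reporter driven by 20 dioxin responsive elements were exposed to compound for 24 h at 37C after a 5 h settling period; luminescence rise (ONE-Glo) indicated activation.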

Experiment [2] in a line: qHTS assay to identify small molecule that activate the aryl hydrocarbon receptor (AhR) signaling pathway - cell viability counter screen (AID 743086).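 Note: HepG2 liver cells carrying the AhR DRE luciferase reporter; series mostly up to about 70 µM; nearly all actives have a fitted effect of over 45% in size.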 The essentials:
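Cytotoxicity counter screen: CellTiter-Fluor signal (30 min, 37 C) in 4000 HepG2 cells/well carrying the DRE-luciferase reporter, following 24 h compound exposure at 37 C.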
For orientation: Quantitative high-throughput screening tests each substance at several concentrations.

Experiment [3] has as its target Peroxisome proliferator-activated receptor gamma (Homo sapiens) (UniProt P37231). Briefly: qHTS assay to identify small molecule agonists of the peroxisome proliferator-activated receptor gamma (PPARg) signaling pathway (AID 743094; active = well fitted activation curve with a large enough effect in the signal ratio in the repeat runs, not every such curve was filed as active; the % refers to the signal ratio). The essentials:
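Reporter activation was scored by fluorescence of cleaved LiveBLAzer B/G substrate (1 h, room temperature) in PPARg-bla HEK293H cells previously treated 17 h at 37C with DMSO-dissolved compounds.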

Experiment [4] shares this target. Briefly: qHTS assay to identify small molecule antagonists of the peroxisome proliferator-activated receptor gamma (PPARg) signaling pathway (AID 743191; calls by dose curve; note: series mostly up to about 63 µM; nearly all actives have a fitted effect of over 30% in size). The procedure, abridged:
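Beta-lactamase reporter under UAS control in HEK293H PPARg-bla cells; compound treatment 17 h at 37C. Read-out: fluorescence intensity after 1 h room-temperature incubation with LiveBLAzer B/G FRET substrate.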

Experiment [5] is described as follows: qHTS assay for small molecule agonists of the antioxidant response element (ARE) signaling pathway - cell viability counter screen (AID 743203; calls by dose curve; note: nearly all actives have a fitted effect of over 55% in size). The essentials:
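Viability counter screen: stably transfected ARE-bla HepG2 line, 16 hrs compound exposure at 37C/5% CO2, ATP-based CellTiter-Glo luminescence measured in the reporter wells.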

Experiment [6] can be described thus: qHTS assay for small molecule activators of the heat shock response signaling pathway - cell viability counter screen (AID 743209). Note: nearly all actives have a fitted effect of over 50% in size. The essentials:
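Viability of HSE-bla HeLa cells is measured with CellTiter-Glo in the wells already used for the reporter read. Compound exposure lasts 5 h at 37 C, and luminescence is read after 30 min at room temperature.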

Experiment [7] in a line: qHTS assay for small molecule activators of the heat shock response signaling pathway (AID 743210; active = well fitted activation curve with a large enough effect in the signal ratio in the repeat runs, with a control signal flat, not every such curve was filed as active; the % refers to the signal ratio; note: series mostly up to about 63 µM). The procedure, abridged: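 Compound exposure lasted 5 h at 37 C in HeLa cells carrying a heat-shock-element-driven beta-lactamase reporter. Read-out: fluorescence intensity after 2.5 h room-temperature loading with LiveBLAzer B/G FRET substrate.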
A short description of experiment [8]: qHTS assay to identify small molecule agonists of the peroxisome proliferator-activated receptor delta (PPARd) signaling pathway - cell viability counter screen (AID 743211). Note: nearly all actives have a fitted effect of over 55% in size. The procedure, abridged: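 PPARd-bla HEK293H cells (UAS-beta-lactamase reporter) were treated with compounds for 17 h at 37 C. Viability was then read in the same wells by CellTiter-Glo luminescence after 30 min at room temperature.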

Experiment [9] addresses Peroxisome proliferator-activated receptor delta (Homo sapiens) (UniProt Q03181). Briefly: qHTS assay to identify small molecule agonists of the peroxisome proliferator-activated receptor delta (PPARd) signaling pathway (AID 743212; calls by dose curve). The essentials:
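Beta-lactamase reporter readout: a ratiometric FRET signal from the LiveBLAzer substrate after 2 h at room temperature. Compound exposure at 37 °C in PPARδ-bla HEK293H cells driven by an upstream activator sequence.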

The nature of experiment [10]: qHTS assay to identify small molecule antagonists of the peroxisome proliferator-activated receptor delta (PPARd) signaling pathway - cell viability counter screen (AID 743213). Note: nearly all actives have a fitted effect of over 50% in size. The essentials: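 Viability counter-screen, qHTS format: PPARd-bla HEK293H, L165041 300 nM final, 17 h compound exposure at 37 C, CellTiter-Glo luminescence after 30 min RT.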
For experiment [11], the target named is Bile acid receptor (Homo sapiens) (UniProt Q96RI1). Put plainly: qHTS assay to identify small molecule antagonists of the farnesoid-X-receptor (FXR) signaling pathway (AID 743217; active = well fitted inhibition curve with a large enough effect in the signal ratio in the repeat runs, not every such curve was filed as active; the % refers to the signal ratio). The procedure, abridged:
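Screen of the Tox21 10K library in quantitative HTS format using FXR-UAS-bla HEK 293T reporter cells. Agonist chenodeoxycholic acid, 50 uM final, added with compounds; 16 h incubation at 37 °C; beta-lactamase FRET fluorescence measured.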

The target is the same in experiment [12]. Put plainly: qHTS assay to identify small molecule agonists of the farnesoid-X-receptor (FXR) signaling pathway (AID 743220; active = well fitted activation curve with a large enough effect in the signal ratio in the repeat runs, not every such curve was filed as active; the % refers to the signal ratio). The procedure, abridged: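 FXR-UAS-bla HEK 293T cells carrying a UAS-driven beta-lactamase reporter were plated for 5 h at 37C/5% CO2, then exposed to DMSO-dissolved Tox21 10K compounds for 16 h at 37C. A LiveBLAzer B/G FRET substrate was loaded for 2 h at room temperature before fluorescence reading.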

A short description of experiment [13]: qHTS assay to identify small molecule antagonists of the farnesoid-X-receptor (FXR) signaling pathway - cell viability counter screen (AID 743221; active = well fitted cell-killing curve with a large enough effect in the repeat runs, not every such curve was filed as active; note: nearly all actives have a fitted effect of over 50% in size). The procedure, abridged: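 FXR-UAS-bla HEK 293T cells were treated with test compounds plus chenodeoxycholic acid (50 uM final) for 16 h at 37 C. Cell viability in the same wells was then read as CellTiter-Glo luminescence after 30 min at room temperature.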

Experiment [14] deals with Vitamin D3 receptor (Homo sapiens) (UniProt P11473). Put plainly: qHTS assay to identify small molecule agonists of the vitamin D receptor (VDR) signaling pathway (AID 743222; calls by dose curve). The procedure, abridged:
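Fluorescence from cleaved LiveBLAzer B/G FRET substrate served as readout. VDR-bla cells had been treated 16 h at 37C with test compounds in DMSO, following a 4 h settling period, and substrate was loaded for 2 h at RT.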

The target of experiment [15] is Peroxisome proliferator-activated receptor delta (Homo sapiens) (UniProt Q03181). Put plainly: qHTS assay to identify small molecule antagonists of the peroxisome proliferator-activated receptor delta (PPARd) signaling pathway (AID 743215; active = well fitted inhibition curve with a large enough effect in the signal ratio in the repeat runs, not every such curve was filed as active; the % refers to the signal ratio;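 note: cells stimulated with agonist L165041 at 300 nM final during compound exposure; series mostly up to about 62 µM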). The procedure, abridged: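 Plated HEK293H PPARd-bla cells rested 5 h at 37 C and 5% CO2. Compound, then agonist L165041 at 300 nM final, was added; 17 h at 37 C followed. Substrate loading, 2 h room temperature, fluorescence measured.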

Experiment [16] in a line: qHTS assay to identify small molecule agonists of the farnesoid-X-receptor (FXR) signaling pathway - cell viability counter screen (AID 743218). Note: nearly all actives have a fitted effect of over 45% in size. The procedure, abridged:
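Viability of FXR-bla HEK 293T cells is measured by ATP-based CellTiter-Glo luminescence following 16 h compound treatment at 37 C and a prior 2 h room-temperature beta-lactamase substrate step.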

The nature of experiment [17]: qHTS assay to identify small molecule agonists of the vitamin D receptor (VDR) signaling pathway - cell viability counter screen (AID 743224). Note: series mostly up to about 63 µM; nearly all actives have a fitted effect of over 50% in size. The procedure, abridged:
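Compounds were pin-transferred onto VDR-bla cells plated 4 h earlier; following 16 h incubation at 37C, cell viability was quantified by CellTiter-Glo luminescence after 30 min at room temperature.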

A short description of experiment [18]: qHTS assay to identify small molecule antagonists of the peroxisome proliferator-activated receptor gamma (PPARg) signaling pathway - cell viability counter screen (AID 743194). Note: nearly all actives have a fitted effect of over 55% in size. Particulars: Potency: co-treated with 50 nM rosiglitazone. The procedure, abridged: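 Viability was measured as CellTiter-Glo luminescence in GeneBLAzer PPARg UAS-bla HEK293H cells. These cells had been exposed 17 h at 37 C to compounds together with rosiglitazone at 50 nM final, with the beta-lactamase readout taken in the same wells.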

In experiment [19] the target is Vitamin D3 receptor (Homo sapiens) (UniProt P11473). Put plainly: qHTS assay to identify small molecule antagonists of the vitamin D receptor (VDR) signaling pathway (AID 743223; active = well fitted inhibition curve with a large enough effect in the signal ratio in the repeat runs, not every such curve was filed as active; the % refers to the signal ratio). The procedure, abridged: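 VDR-bla cells were plated, incubated 4 h at 37C, then given compound and 1alpha,25-dihydroxyvitamin D3 (3 nM final). After 16 h at 37C, LiveBLAzer B/G FRET substrate was added for 2 h at room temperature and fluorescence read.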

A short description of experiment [20]: qHTS assay for small molecule agonists of the antioxidant response element (ARE) signaling pathway (AID 743202; active = well fitted activation curve with a large enough effect in the signal ratio in the repeat runs, not every such curve was filed as active; the % refers to the signal ratio). The essentials:
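After 16 hours of compound treatment at 37 C, HepG2 cells with a stably integrated ARE-driven beta-lactamase reporter were loaded 2 hours at room temperature with LiveBLAzer B/G FRET substrate and fluorescence intensity measured.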

Chain of Vitamin D3 receptor (Homo sapiens) (P11473 whole entry, looked up): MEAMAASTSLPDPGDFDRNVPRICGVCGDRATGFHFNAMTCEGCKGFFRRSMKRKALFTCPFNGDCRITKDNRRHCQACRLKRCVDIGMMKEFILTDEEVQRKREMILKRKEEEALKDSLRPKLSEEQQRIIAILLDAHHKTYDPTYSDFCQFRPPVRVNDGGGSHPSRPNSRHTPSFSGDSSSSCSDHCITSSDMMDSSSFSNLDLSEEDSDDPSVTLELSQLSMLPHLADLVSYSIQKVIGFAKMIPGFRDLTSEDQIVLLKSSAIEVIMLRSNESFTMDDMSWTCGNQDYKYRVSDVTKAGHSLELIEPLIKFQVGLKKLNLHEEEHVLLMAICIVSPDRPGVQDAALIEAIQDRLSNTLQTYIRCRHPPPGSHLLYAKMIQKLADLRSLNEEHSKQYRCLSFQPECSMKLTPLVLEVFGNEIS
Chain of Aryl hydrocarbon receptor (Homo sapiens) (P35869 whole entry, looked up): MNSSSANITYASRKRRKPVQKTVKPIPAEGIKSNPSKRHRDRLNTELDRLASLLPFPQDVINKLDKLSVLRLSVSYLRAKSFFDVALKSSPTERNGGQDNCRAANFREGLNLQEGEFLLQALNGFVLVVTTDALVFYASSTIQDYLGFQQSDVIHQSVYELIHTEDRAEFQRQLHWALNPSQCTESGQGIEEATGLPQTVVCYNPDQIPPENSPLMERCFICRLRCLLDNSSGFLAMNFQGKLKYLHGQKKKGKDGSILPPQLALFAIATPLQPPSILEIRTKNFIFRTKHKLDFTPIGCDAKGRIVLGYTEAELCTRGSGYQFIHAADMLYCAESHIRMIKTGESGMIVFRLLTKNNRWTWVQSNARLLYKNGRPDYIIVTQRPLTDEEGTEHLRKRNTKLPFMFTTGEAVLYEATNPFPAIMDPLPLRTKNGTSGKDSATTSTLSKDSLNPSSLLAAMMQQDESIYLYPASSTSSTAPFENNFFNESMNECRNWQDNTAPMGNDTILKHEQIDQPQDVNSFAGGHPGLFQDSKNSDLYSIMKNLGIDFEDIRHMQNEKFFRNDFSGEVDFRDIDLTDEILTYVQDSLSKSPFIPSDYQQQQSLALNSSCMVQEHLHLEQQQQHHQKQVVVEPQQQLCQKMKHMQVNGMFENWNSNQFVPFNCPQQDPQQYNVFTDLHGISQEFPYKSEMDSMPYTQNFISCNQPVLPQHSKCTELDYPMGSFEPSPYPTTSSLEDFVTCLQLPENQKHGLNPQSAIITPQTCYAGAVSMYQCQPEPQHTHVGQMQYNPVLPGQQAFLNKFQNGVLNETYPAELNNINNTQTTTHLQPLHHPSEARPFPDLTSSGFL
Chain of Peroxisome proliferator-activated receptor delta (Homo sapiens) (Q03181 whole entry, looked up): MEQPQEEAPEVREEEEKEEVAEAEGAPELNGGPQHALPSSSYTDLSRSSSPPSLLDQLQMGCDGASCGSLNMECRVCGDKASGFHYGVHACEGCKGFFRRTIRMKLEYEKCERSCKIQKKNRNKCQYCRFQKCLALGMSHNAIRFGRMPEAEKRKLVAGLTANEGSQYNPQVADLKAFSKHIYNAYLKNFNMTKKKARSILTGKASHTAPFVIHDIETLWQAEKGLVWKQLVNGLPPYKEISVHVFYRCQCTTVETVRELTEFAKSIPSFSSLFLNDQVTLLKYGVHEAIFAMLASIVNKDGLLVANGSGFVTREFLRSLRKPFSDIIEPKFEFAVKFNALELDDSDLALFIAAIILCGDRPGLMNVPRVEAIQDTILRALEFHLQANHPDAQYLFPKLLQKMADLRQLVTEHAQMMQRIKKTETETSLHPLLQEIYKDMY
Chain of Bile acid receptor (Homo sapiens) (Q96RI1 whole entry, looked up): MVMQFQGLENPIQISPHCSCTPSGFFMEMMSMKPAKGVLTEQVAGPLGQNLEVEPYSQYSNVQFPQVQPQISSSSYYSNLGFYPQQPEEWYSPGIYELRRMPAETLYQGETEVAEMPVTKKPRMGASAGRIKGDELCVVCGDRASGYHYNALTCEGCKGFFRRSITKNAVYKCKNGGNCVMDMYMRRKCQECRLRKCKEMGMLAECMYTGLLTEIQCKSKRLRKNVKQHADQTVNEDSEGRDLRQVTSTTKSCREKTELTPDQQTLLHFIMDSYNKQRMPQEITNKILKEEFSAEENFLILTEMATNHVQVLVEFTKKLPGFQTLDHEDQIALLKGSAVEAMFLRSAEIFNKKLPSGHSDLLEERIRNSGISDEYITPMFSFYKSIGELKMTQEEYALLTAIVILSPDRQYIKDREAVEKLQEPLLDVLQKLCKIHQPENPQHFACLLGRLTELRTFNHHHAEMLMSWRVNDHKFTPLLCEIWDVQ
Chain of Peroxisome proliferator-activated receptor gamma (Homo sapiens) (P37231 whole entry, looked up): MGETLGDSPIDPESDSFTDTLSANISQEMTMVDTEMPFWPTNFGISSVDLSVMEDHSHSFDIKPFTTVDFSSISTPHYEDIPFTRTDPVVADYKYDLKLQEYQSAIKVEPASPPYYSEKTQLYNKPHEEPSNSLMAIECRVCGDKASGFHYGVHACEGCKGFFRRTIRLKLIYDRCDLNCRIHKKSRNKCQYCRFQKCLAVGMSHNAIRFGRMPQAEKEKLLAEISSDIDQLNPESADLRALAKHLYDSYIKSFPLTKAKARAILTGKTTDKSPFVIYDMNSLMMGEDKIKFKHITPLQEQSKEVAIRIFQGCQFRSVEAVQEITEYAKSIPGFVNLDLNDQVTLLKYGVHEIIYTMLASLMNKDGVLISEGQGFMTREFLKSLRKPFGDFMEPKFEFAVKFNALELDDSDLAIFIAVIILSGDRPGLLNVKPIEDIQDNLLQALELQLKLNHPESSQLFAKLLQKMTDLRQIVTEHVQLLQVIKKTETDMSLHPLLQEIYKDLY

With `NC(=S)C(N)=S`, the Potency entry in experiment [1], in [4], in [5], in [6], in [8] and in [11] was “inactive” each time. Also, the compound was classed as inactive in experiment [2], in experiment [3], in experiment [7], in experiment [9], in experiment [10] and in [12]. In addition, the compound was classed as inactive in experiment [13] and in [14].
As to `O=S(=O)(O)C(F)(F)C(F)(F)C(F)(F)C(F)(F)C(F)(F)C(F)(F)F`, the Potency entry in experiment [1], in [4], in experiment [5], in experiment [6], in experiment [8] and in experiment [11] was “inactive” throughout. Further, the Potency entry in experiment [16] and in experiment [17] was “inactive” each time. Besides, the compound was called inactive in experiment [2], in experiment [3], in [7], in [10], in experiment [15] and in experiment [12]. Moreover, the compound was classed as inactive in [13].
Regarding `CCOP(=S)(OCC)Oc1ncn(-c2ccccc2)n1`, the Potency in [1] is 24.3 µM (active). Also, the call in [2], in [3], in experiment [7], in experiment [10], in experiment [12] and in [13] was inactive. Further, the outcome in experiment [14] and in [19] was inactive. Besides, the Potency entry in [4], in experiment [18], in experiment [5], in experiment [6], in experiment [8] and in [11] was “inactive” throughout. Moreover, in [17], the Potency entry was “inactive”.
As to `CS(=O)(=O)c1cc(C(F)(F)F)ccc1C(=O)c1cnoc1C1CC1`, the Potency entry in [1], in experiment [18], in [20], in [5], in [6] and in [8] was “inactive” each time. In addition, the Potency result in [16] and in [17] was “inactive” throughout. The call in [2], in experiment [3], in [7], in experiment [9], in experiment [10] and in experiment [15] was inactive. Further, the result in experiment [13], in [14] and in [19] was inactive.
`ClCC(Cl)Cl`: the Potency result in experiment [1], in experiment [4], in experiment [18], in experiment [6], in experiment [8] and in [16] was “inactive” each time. Besides, the Potency result in [17] was “inactive”. Also, the compound was classed as inactive in [2], in experiment [3], in [7], in experiment [9], in [10] and in experiment [15]. The call in experiment [13] and in experiment [14] was inactive.
Regarding `CC(=O)Nc1cc([As](=O)(O)O)ccc1O`, the Potency entry in experiment [1], in experiment [4], in [20], in experiment [5], in experiment [6] and in experiment [8] was “inactive” in each case. For the same compound, the Potency result in [11], in experiment [16] and in [17] was “inactive” in each case. In addition, the result in experiment [2], in experiment [3], in experiment [9], in [10], in [15] and in experiment [12] was inactive. Moreover, the compound was called inactive in [13].
`CNNC`: the Potency entry in experiment [1], in experiment [18], in [5], in experiment [6], in [8] and in experiment [11] was “inactive” in each case. Moreover, the Potency result in experiment [16] and in experiment [17] was “inactive” each time. The compound was classed as inactive in [2], in experiment [3], in experiment [7], in experiment [10], in [12] and in experiment [13]. Besides, in experiment [14], the result was inactive.
`CC(C=O)Cc1ccc2c(c1)OCO2` (stereo unspecified): the Potency entry in [1], in experiment [18], in [20], in experiment [5], in [6] and in [8] was “inactive” in each case. Also, the Potency entry in [11], in [16] and in experiment [17] was “inactive” throughout. Also, the call in experiment [2], in [3], in experiment [7], in [9], in [10] and in [15] was inactive. The result in experiment [12], in experiment [13] and in [14] was inactive.
